# Reference: PubChem BioAssay AID1159580 (chemical genetic matrix, 2015)
# Screen size: about 5,500 compounds; about 2,000 (36%) were called active. About 18% were inconclusive and are not listed. Some of the results follow. A number with no mark means an inactive call. Cut-off read from the data, not from the text of the source: active = normalized growth mostly below about 0.91 (no sharp cut-off); inconclusive = no clear call, values can overlap the other calls; inactive = mostly above about 0.92.
# Assay: chemical genetic growth profiling, strain panel (AID 1159580);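 note: tested at 20 µM; growth read once vehicle control cultures reached saturation at 30 °C; 1 = growth at the plate median or of vehicle wells; lower values mean less growth of the strain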
# Conditions: growth OD
smiles,measurement,setting,value
C=C[C@@](C)(O)CCC1C(=C)CCC2[C@@](C)(CO)CCC[C@]12C (some centres undefined),normalized growth,"S. cerevisiae deletion strains, locus YJR066W, strain TOR1, active compounds read low",0.868
same,normalized growth,"S. cerevisiae deletion strains, locus YJR075W, strain HOC1, active compounds read low",1.05
same,normalized growth,"S. cerevisiae deletion strains, locus YKL009W, strain mrt4, active compounds read low",0.776 (active)
same,normalized growth,"S. cerevisiae deletion strains, locus YKL068W, active compounds read low",1.02
same,normalized growth,"S. cerevisiae deletion strains, locus YKL085W, strain MDH1 (second series), active compounds read low",0.994
same,normalized growth,"S. cerevisiae deletion strains, locus YKL085W, strain MDH1, active compounds read low",0.994
same,normalized growth,"S. cerevisiae deletion strains, locus YKL160W, strain elf1, active compounds read low",0.966
same,normalized growth,"S. cerevisiae deletion strains, locus YKL190W, strain CNB1, active compounds read low",1.06
same,normalized growth,"S. cerevisiae deletion strains, locus YKR001C, strain vps1, active compounds read low",1
same,normalized growth,"S. cerevisiae deletion strains, locus YKR026C, strain gcn3, active compounds read low",1.08
same,normalized growth,"S. cerevisiae deletion strains, locus YKR091W, strain srl3, active compounds read low",1.07
same,normalized growth,"S. cerevisiae deletion strains, locus YLL001W, strain dnm1, active compounds read low",0.935
same,normalized growth,"S. cerevisiae deletion strains, locus YLL026W, active compounds read low",1.03
same,normalized growth,"S. cerevisiae deletion strains, locus YLL041C, strain sdh2, active compounds read low",1.08 [resistant] (active)
same,normalized growth,"S. cerevisiae deletion strains, locus YLR027C, strain aat2, active compounds read low",0.997
same,normalized growth,"S. cerevisiae deletion strains, locus YLR039C, strain RIC1, active compounds read low",0.868
same,normalized growth,"S. cerevisiae deletion strains, locus YLR058C, strain SHM2, active compounds read low",1
same,normalized growth,"S. cerevisiae deletion strains, locus YLR102C, strain apc9, active compounds read low",1.05
same,normalized growth,"S. cerevisiae deletion strains, locus YLR113W, strain HOG1, active compounds read low",0.891
same,normalized growth,"S. cerevisiae deletion strains, locus YLR221C, strain rsa3, active compounds read low",0.982
same,normalized growth,"S. cerevisiae deletion strains, locus YLR258W, strain gsy2, active compounds read low",1
same,normalized growth,"S. cerevisiae deletion strains, locus YLR262C, strain YPT6 (second series), active compounds read low",0.733 (active)
same,normalized growth,"S. cerevisiae deletion strains, locus YLR268W, strain sec22, active compounds read low",0.959
same,normalized growth,"S. cerevisiae deletion strains, locus YLR320W, strain mms22, active compounds read low",0.98
same,normalized growth,"S. cerevisiae deletion strains, locus YLR330W, strain CHS5, active compounds read low",1.05
same,normalized growth,"S. cerevisiae deletion strains, locus YLR342W, strain FKS1 (second series), active compounds read low",0.883
same,normalized growth,"S. cerevisiae deletion strains, locus YLR342W, strain FKS1, active compounds read low",0.999
same,normalized growth,"S. cerevisiae deletion strains, locus YLR357W, strain rsc2, active compounds read low",1.16 [resistant] (active)
same,normalized growth,"S. cerevisiae deletion strains, locus YLR370C, strain arc18, active compounds read low",1.04
same,normalized growth,"S. cerevisiae deletion strains, locus YLR371W, strain rom2, active compounds read low",1.12 [resistant] (active)
same,normalized growth,"S. cerevisiae deletion strains, locus YLR384C, strain iki3, active compounds read low",1.09 [resistant] (active)
same,normalized growth,"S. cerevisiae deletion strains, locus YLR418C, strain cdc73, active compounds read low",1.07
same,normalized growth,"S. cerevisiae deletion strains, locus YML016C, strain PPZ1, active compounds read low",1.04
same,normalized growth,"S. cerevisiae deletion strains, locus YML032C, strain rad52, active compounds read low",0.912
same,normalized growth,"S. cerevisiae deletion strains, locus YML120C, strain ndi1, active compounds read low",0.974
same,normalized growth,"S. cerevisiae deletion strains, locus YML124C, strain tub3, active compounds read low",1.04
same,normalized growth,"S. cerevisiae deletion strains, locus YMR058W, strain fet3, active compounds read low",0.992
same,normalized growth,"S. cerevisiae deletion strains, locus YMR078C, strain ctf18, active compounds read low",1.05
same,normalized growth,"S. cerevisiae deletion strains, locus YMR125W, strain sto1, active compounds read low",1.13 [resistant] (active)
same,normalized growth,"S. cerevisiae deletion strains, locus YMR129W, active compounds read low",1.06
same,normalized growth,"S. cerevisiae deletion strains, locus YMR205C, strain PFK2, active compounds read low",0.969
same,normalized growth,"S. cerevisiae deletion strains, locus YMR223W, strain ubp8, active compounds read low",0.995
same,normalized growth,"S. cerevisiae deletion strains, locus YMR231W, strain pep5, active compounds read low",1.05
same,normalized growth,"S. cerevisiae deletion strains, locus YMR263W, strain SAP30, active compounds read low",1.07
same,normalized growth,"S. cerevisiae deletion strains, locus YMR307W, strain GAS1, active compounds read low",0.91
same,normalized growth,"S. cerevisiae deletion strains, locus YNL067W, strain RPL9B, active compounds read low",0.979
same,normalized growth,"S. cerevisiae deletion strains, locus YNL071W, strain lat1, active compounds read low",1
same,normalized growth,"S. cerevisiae deletion strains, locus YNL153C, strain GIM3, active compounds read low",0.971
same,normalized growth,"S. cerevisiae deletion strains, locus YNL183C, strain NPR1, active compounds read low",0.842
same,normalized growth,"S. cerevisiae deletion strains, locus YNL209W, strain ssb2, active compounds read low",0.984
same,normalized growth,"S. cerevisiae deletion strains, locus YNL233W, strain BNI4, active compounds read low",1.07
same,normalized growth,"S. cerevisiae deletion strains, locus YNL248C, strain rpa49, active compounds read low",0.983
same,normalized growth,"S. cerevisiae deletion strains, locus YNL250W, strain rad50, active compounds read low",0.995
same,normalized growth,"S. cerevisiae deletion strains, locus YNL271C, strain bni1, active compounds read low",1
same,normalized growth,"S. cerevisiae deletion strains, locus YNL298W, strain CLA4, active compounds read low",0.88 (active)
same,normalized growth,"S. cerevisiae deletion strains, locus YNL307C, strain MCK1, active compounds read low",1.03
same,normalized growth,"S. cerevisiae deletion strains, locus YNL322C, strain KRE1 (second series), active compounds read low",0.933
same,normalized growth,"S. cerevisiae deletion strains, locus YNR049C, strain mso1, active compounds read low",1.06
same,normalized growth,"S. cerevisiae deletion strains, locus YNR052C, strain pop2, active compounds read low",0.929
same,normalized growth,"S. cerevisiae deletion strains, locus YOL006C, strain TOP1, active compounds read low",0.948
same,normalized growth,"S. cerevisiae deletion strains, locus YOL012C, strain htz1",1.69
same,normalized growth,"S. cerevisiae deletion strains, locus YOL147C, strain pex11, active compounds read low",1.04
same,normalized growth,"S. cerevisiae deletion strains, locus YOR001W, strain rrp6, active compounds read low",0.986
same,normalized growth,"S. cerevisiae deletion strains, locus YOR061W, strain CKA2, active compounds read low",0.955
same,normalized growth,"S. cerevisiae deletion strains, locus YOR069W, strain VPS5, active compounds read low",1.02
same,normalized growth,"S. cerevisiae deletion strains, locus YOR070C, strain gyp1, active compounds read low",0.982
same,normalized growth,"S. cerevisiae deletion strains, locus YOR080W, strain dia2, active compounds read low",1.01
same,normalized growth,"S. cerevisiae deletion strains, locus YOR083W, strain WHI5, active compounds read low",0.939
same,normalized growth,"S. cerevisiae deletion strains, locus YOR106W, strain vam3, active compounds read low",0.933
same,normalized growth,"S. cerevisiae deletion strains, locus YOR136W, strain idh2, active compounds read low",1.01
same,normalized growth,"S. cerevisiae deletion strains, locus YOR144C, strain elg1, active compounds read low",0.989
same,normalized growth,"S. cerevisiae deletion strains, locus YOR184W, strain ser1, active compounds read low",0.679 (active)
same,normalized growth,"S. cerevisiae deletion strains, locus YOR231W, strain MKK1, active compounds read low",0.85 (active)
same,normalized growth,"S. cerevisiae deletion strains, locus YOR265W, strain rbl2, active compounds read low",1.03
same,normalized growth,"S. cerevisiae deletion strains, locus YOR270C, strain vph1, active compounds read low",0.839
same,normalized growth,"S. cerevisiae deletion strains, locus YOR290C, strain snf2, active compounds read low",0.916
same,normalized growth,"S. cerevisiae deletion strains, locus YOR316C, strain cot1, active compounds read low",1.06
same,normalized growth,"S. cerevisiae deletion strains, locus YPL051W, strain arl3, active compounds read low",0.935
same,normalized growth,"S. cerevisiae deletion strains, locus YPL078C, strain atp4, active compounds read low",0.939
same,normalized growth,"S. cerevisiae deletion strains, locus YPL106C, strain sse1, active compounds read low",1.22 [resistant] (active)
same,normalized growth,"S. cerevisiae deletion strains, locus YPL240C, strain hsp82, active compounds read low",1.06
same,normalized growth,"S. cerevisiae deletion strains, locus YPL241C, strain CIN2, active compounds read low",1.07 [resistant] (active)
same,normalized growth,"S. cerevisiae deletion strains, locus YPL256C, strain CLN2, active compounds read low",0.915
same,normalized growth,"S. cerevisiae deletion strains, locus YPR119W, strain clb2, active compounds read low",1.07 [resistant] (active)
same,normalized growth,"S. cerevisiae deletion strains, locus YPR141C, strain kar3, active compounds read low",1.07
same,normalized growth,"S. cerevisiae deletion strains, locus YPR163C, strain tif3, active compounds read low",0.977
same,normalized growth,"S. cerevisiae deletion strains, locus YPR167C, strain met16, active compounds read low",1.01
same,normalized growth,"S. cerevisiae deletion strains, strain wtn01, active compounds read low",0.945
same,normalized growth,"S. cerevisiae strains, strain wild type, active compounds read low",1
